{"source": "paper PMC12136788", "binders": {"B1": {"name": "chr18:77696836:77696837:-_ENSMUSG00000025427_ENSMUST00000026494|mus_mus|FALSE|FALSE (ssRNA)", "RNA": "GGGAGUUCUACAGUCCGACGAUCUCCUCGGGAUAGAGGGAUGAGAGGGCUUAGGAAUGUAGGGAGGGGAGGGAAGACAGAGAGCAGACUUGAGGUGGGGAAAGAGGCCUGGGGGAGGGGGCACGAGUGACAAGUGAAAGGAUUCAACAGAGGAUUGAGCAUCA"}, "B2": {"name": "chr11:71671816:71671817:+_ENSG00000137522_ENST00000530137|hu_hu|FALSE|FALSE (ssRNA)", "RNA": "GGGAGUUCUACAGUCCGACGAUCGCGAUGAGGAUGAGGACCAUUUCAGCAUGCAUAGCUUCAUGGCCACGGUGCUUGGCAUGCAUGCGUGCGUGCUCGACCCUCAUCCAGCUCCCGUUCCCCAGCAGCACCACCUCCAACCUCCAACAGAGGAUUGAGCAUCA"}, "B3": {"name": "chr18:46858332:46858333:-_ENSG00000141627_ENST00000269445|hu_hu|FALSE|FALSE (ssRNA)", "RNA": "GGGAGUUCUACAGUCCGACGAUCCGACUGCUGAGGGAAAACAUGGGCCCCUGGAGGAGGUGGCUUUUCUUGUCUGAUAAAGUUAUAUAAUAAGGUCUUCACAAGUUUGCUGGUGUAUGGAAGACAUGGACCUCGCAUCAAAUACAACAGAGGAUUGAGCAUCA"}, "B4": {"name": "chr8:108054885:108054886:-_ENSMUSG00000013160_ENSMUST00000013304|mus_mus|FALSE|FALSE (ssRNA)", "RNA": "GGGAGUUCUACAGUCCGACGAUCUGAACGCUGGUGCAGUGUGCCUGUGAUUAGCAGGAUCACGUUGUCAAUCAUGUAGCUAUAAGUUAUGAAGUCCAGGAAGCUGGCGAGCGGCUCAUAAGCAUGGUUUCUCAUGUGGCGGAACAACAGAGGAUUGAGCAUCA"}, "B5": {"name": "chr1:35656432:35656433:-_ENSG00000116560_ENST00000357214|perfect_dup|motif|central (ssRNA)", "RNA": "GGGAGUUCUACAGUCCGACGAUCAGAUCUUCCGCGAUCAUCCACAAUUACAACAGCCCUUUCAAUAGGACCAAACUGGCGGAAGGCCUCUUCCAAAAGUUCGUUGGAAACAUAAGGAGAGAGAUUUCGAACAGACAGGGCUGCCAACAGAGGAUUGAGCAUCA"}, "B6": {"name": "17381947_17386413_246_CDS_ENSMUSG00000041720_ENSMUST00000036161|mouse|control|control (ssRNA)", "RNA": "GGGAGUUCUACAGUCCGACGAUCGCAGAAGCUGAAGCUCUCUGCAACUGGGAGGUUACCUCUGCCUUUCCGAGCUGUGCUUUCUUCUACCCAAUACACUUUUGGAAGACCCCUGAGAAGUCGAAGAAGAUAAGGAACAACACACAACAGAGGAUUGAGCAUCA"}, "B7": {"name": "235582851_235590549_671_CDS_ENSG00000116957_ENST00000366601|human|control|control (ssRNA)", "RNA": "GGGAGUUCUACAGUCCGACGAUCAUUAAGGACUUCCAGGUGUCUGAGCUGAUCAGCAAUGUGUAUCACUUCAUCCCAUGAUGACAACAGGUUUUUUGACAAAUCUACCUUUCUGAUAUUAGGACAUGCUUCAGCAACUCCUCCCAACAGAGGAUUGAGCAUCA"}, "B8": {"name": "chr16:94690093:94690094:+_ENSMUSG00000040785_ENSMUST00000117648|mus_hu|mus_mus_mus_hu_True|18_98 (ssRNA)", "RNA": "GGGAGUUCUACAGUCCGACGAUCGGGCUGGGAUGACAGCAGACAGCCCUCGAUUCCAGGGGGAAAAAGUCUUAGUCGAUACUAAUUAAAAAGUGUUAAUGAUUUUUGAAAAUCAGAUGUAGAUUAAAAAAGAUGAAAAGCAAACAACAGAGGAUUGAGCAUCA"}, "B9": {"name": "chr16:94690093:94690094:+_ENSMUSG00000040785_ENSMUST00000117648|mus_hu|mus_mus_mus_hu_True|8_98 (ssRNA)", "RNA": "GGGAGUUCUACAGUCCGACGAUCGGGCUGGGAUGACAGCAGACAGCCCUCGAUUCCAGGGGGAAAAAGUCUUAGUCGAUACUAAUUAAAAAGUGUUAAUGAUUUUUGAAAAUCAGAUUACAUCUAUUUGAAUCAUAAAGCAAACAACAGAGGAUUGAGCAUCA"}, "B10": {"name": "chr16:94690093:94690094:+_ENSMUSG00000040785_ENSMUST00000117648|mus_hu|mus_mus_mus_hu_True|68_78 (ssRNA)", "RNA": "GGGAGUUCUACAGUCCGACGAUCGGGCUGGGAUGACGGACACACAGCCUCGAUUCCGGUAAAAAAAAAAAAUAGCCGAUACUAAUUAAAAAGUGUUAAUGAUUUUUGAAAAUCAGAUUACAUCUAUAAAAGAUGAAAAGCAAACAACAGAGGAUUGAGCAUCA"}, "B11": {"name": "chr16:94690093:94690094:+_ENSMUSG00000040785_ENSMUST00000117648|mus_hu|mus_mus_mus_hu_True|18_78 (ssRNA)", "RNA": "GGGAGUUCUACAGUCCGACGAUCGGGCUGGGAUGACGGACACACAGCCUCGAUUCCGGUAAAAAAAAGUCUUAGUCGAUACUAAUUAAAAAGUGUUAAUGAUUUUUGAAAAUCAGAUGUAGAUUAAAAAAGAUGAAAAGCAAACAACAGAGGAUUGAGCAUCA"}, "B12": {"name": "chr5:74677807:74677808:-_ENSG00000113163_ENST00000380494|hu_mus|motif|central (ssRNA)", "RNA": "GGGAGUUCUACAGUCCGACGAUCACGGACACAUCGAUUGUUCAGAGGAGCACUAUCAUGAUCCACAGAAAAAUUACAAACGGUCCAAGUUUCAGGAUCAUUUUCAGUCAAGGCUGGGAUCUUUCGAAUAGCAGAAAGAUACAGCAACAGAGGAUUGAGCAUCA"}, "B13": {"name": "chr17:6086338:6086339:+_ENSMUSG00000034345_ENSMUST00000039487|mus_mus|motif|central (ssRNA)", "RNA": "GGGAGUUCUACAGUCCGACGAUCUGACUGAAAUAUAAAAUCCAGUAGUGCUCCAAUACAGCUAGAGUGUCCAUAAAAAUCGGUCUUCUACUUAAUUCUUAGUAUCAGGUGUGUAAGUAACAAUCCACUGGAAAGUUUACAUUACAACAGAGGAUUGAGCAUCA"}, "B14": {"name": "chr16:94690093:94690094:+_ENSMUSG00000040785_ENSMUST00000117648|mus_hu|mus_mus_mus_hu_True|48_48 (ssRNA)", "RNA": "GGGAGUUCUACAGUCCGACGAUCGGGCUGGGAUGACGGACACACAGCCUCGAUUCCAGGGGGAAAAAGUCUUAGUCGAUACUAAUUUAAAAAGUAUAAUGAUUUUUGAAAAUCAGAUUACAUCUAUAAAAGAUGAAAAGCAAACAACAGAGGAUUGAGCAUCA"}, "B15": {"name": "chr16:94690093:94690094:+_ENSMUSG00000040785_ENSMUST00000117648|mus_hu|mus_mus_mus_hu_True|1_68 (ssRNA)", "RNA": "GGGAGUUCUACAGUCCGACGAUCGGGCUGGGAUGACGGACACACAGCCUCGAUUCCAGGGGGAAAAAAAAAUAGCCGAUACUAAUUAAAAAGUGUUAAUGAUUUUUGAAAAUCAGAUUACAUCUAUAAAAGAUGAAAGCACUUCAACAGAGGAUUGAGCAUCA"}, "B16": {"name": "chr16:94690093:94690094:+_ENSMUSG00000040785_ENSMUST00000117648|mus_hu|mus_mus_mus_hu_True|18_38 (ssRNA)", "RNA": "GGGAGUUCUACAGUCCGACGAUCGGGCUGGGAUGACGGACACACAGCCUCGAUUCCAGGGGGAAAAAGUCUUAGUCGAUACUAAUUAAAAAGUGUUUUUAUAAUUGGAAAAUCAGAUGUAGAUUAAAAAAGAUGAAAAGCAAACAACAGAGGAUUGAGCAUCA"}}, "note": "Over roughly 24,000 sequences, “enrichment r” has its median near 0.99; the highest 2% begin near 3.7. Shown is part of a subset that was picked to be rich in the highest values."}
{"molecular_target": "T1, UNK ZnF1-3 (human, UniProt Q9C0B0 31-174)", "T1 sequence": "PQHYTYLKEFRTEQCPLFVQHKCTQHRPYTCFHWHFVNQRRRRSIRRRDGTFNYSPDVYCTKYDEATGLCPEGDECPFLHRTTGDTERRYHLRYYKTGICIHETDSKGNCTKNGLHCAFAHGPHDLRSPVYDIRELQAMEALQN", "test": "nsRBNS (natural sequence RNA bind-n-seq); RBNS binding buffer (assumed for nsRBNS): 25 mM Tris pH 7.5, 150 mM KCl, 3 mM MgCl2, 0.01% Triton X-100, 500 ug/ml BSA, 20 U/ml SUPERase-In, 4 C; UNK is unkempt and MSI1 is Musashi-1; names of the RNAs are library labels; protein concentration not given here; high values mean tight binding", "units": {"binding signal": "enrichment R"}}
{"binder": "B1", "binding signal": 2.5}
{"binder": "B2", "binding signal": 0.585}
{"binder": "B3", "binding signal": 2.32}
{"binder": "B4", "binding signal": 0.896}
{"binder": "B5", "binding signal": 1.13}
{"binder": "B6", "binding signal": 0.848}
{"binder": "B7", "binding signal": 0.938}
{"binder": "B8", "binding signal": 4.09}
{"binder": "B9", "binding signal": 0.999}
{"binder": "B10", "binding signal": 5.49}
{"binder": "B11", "binding signal": 3.5}
{"binder": "B12", "binding signal": 1.36}
{"binder": "B13", "binding signal": 0.812}
{"binder": "B14", "binding signal": 0.836}
{"binder": "B15", "binding signal": 1.12}
{"binder": "B16", "binding signal": 3.69}
